Assay results taken from PubChem BioAssay AID1159580 (chemical genetic matrix, 2015).
Hit rate of the full screen: of about 5,500 compounds, about 2,000 (36%) were called active. Another 18% or so got no clear call; they are omitted. Rule as the data show it: active = normalized growth mostly below about 0.91 (no sharp cut-off); inconclusive = no clear call, values can overlap the other calls; inactive = mostly above about 0.92. The list shows a part of the results.

Test: chemical genetic growth profiling, strain panel (AID 1159580);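 also: tested at 20 µM; growth read once vehicle control cultures reached saturation at 30 °C; 1 = growth at the plate median or of vehicle wells; lower values mean less growth of the strain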
Conditions: growth OD

Measured: normalized growth

CCS(=O)(=O)CCn1c([N+](=O)[O-])cnc1C
inactive: S. cerevisiae deletion strains, locus YJR075W, strain HOC1, hits give low values 0.981 | S. cerevisiae deletion strains, locus YKL009W, strain mrt4, hits give low values 1.04 | S. cerevisiae deletion strains, locus YKL068W, hits give low values 1.02 | S. cerevisiae deletion strains, locus YKL085W, strain MDH1 (second series), hits give low values 1.04 | S. cerevisiae deletion strains, locus YKL085W, strain MDH1, hits give low values 1.04 | S. cerevisiae deletion strains, locus YKL160W, strain elf1, hits give low values 1.03 | S. cerevisiae deletion strains, locus YKL190W, strain CNB1, hits give low values 1.01 | S. cerevisiae deletion strains, locus YKR001C, strain vps1, hits give low values 1.03 | S. cerevisiae deletion strains, locus YKR026C, strain gcn3, hits give low values 0.984 | S. cerevisiae deletion strains, locus YKR091W, strain srl3, hits give low values 0.999 | S. cerevisiae deletion strains, locus YLL001W, strain dnm1, hits give low values 0.993 | S. cerevisiae deletion strains, locus YLL026W, hits give low values 1.01 | S. cerevisiae deletion strains, locus YLL041C, strain sdh2, hits give low values 0.993 | S. cerevisiae deletion strains, locus YLR027C, strain aat2, hits give low values 0.997 | S. cerevisiae deletion strains, locus YLR039C, strain RIC1, hits give low values 1.07 | S. cerevisiae deletion strains, locus YLR058C, strain SHM2, hits give low values 1.01 | S. cerevisiae deletion strains, locus YLR102C, strain apc9, hits give low values 1.01 | S. cerevisiae deletion strains, locus YLR113W, strain HOG1, hits give low values 0.938 | S. cerevisiae deletion strains, locus YLR221C, strain rsa3, hits give low values 0.989 | S. cerevisiae deletion strains, locus YLR258W, strain gsy2, hits give low values 1.01 | S. cerevisiae deletion strains, locus YLR262C, strain YPT6 (second series), hits give low values 0.967 | S. cerevisiae deletion strains, locus YLR262C, strain YPT6, hits give low values 1.1 | S. cerevisiae deletion strains, locus YLR268W, strain sec22, hits give low values 1.01 | S. cerevisiae deletion strains, locus YLR320W, strain mms22, hits give low values 0.972 | S. cerevisiae deletion strains, locus YLR330W, strain CHS5, hits give low values 1.01 | S. cerevisiae deletion strains, locus YLR342W, strain FKS1 (second series), hits give low values 1.06 | S. cerevisiae deletion strains, locus YLR342W, strain FKS1, hits give low values 1.02 | S. cerevisiae deletion strains, locus YLR357W, strain rsc2, hits give low values 0.999 | S. cerevisiae deletion strains, locus YLR370C, strain arc18, hits give low values 1 | S. cerevisiae deletion strains, locus YLR371W, strain rom2, hits give low values 1.01 | S. cerevisiae deletion strains, locus YLR384C, strain iki3, hits give low values 1.01 | S. cerevisiae deletion strains, locus YLR418C, strain cdc73, hits give low values 1.03 | S. cerevisiae deletion strains, locus YML016C, strain PPZ1, hits give low values 1.01 | S. cerevisiae deletion strains, locus YML032C, strain rad52, hits give low values 1.03 | S. cerevisiae deletion strains, locus YML120C, strain ndi1, hits give low values 1 | S. cerevisiae deletion strains, locus YML124C, strain tub3, hits give low values 1 | S. cerevisiae deletion strains, locus YMR058W, strain fet3, hits give low values 1 | S. cerevisiae deletion strains, locus YMR078C, strain ctf18, hits give low values 1.01 | S. cerevisiae deletion strains, locus YMR125W, strain sto1, hits give low values 0.976 | S. cerevisiae deletion strains, locus YMR129W, hits give low values 0.98 | S. cerevisiae deletion strains, locus YMR205C, strain PFK2, hits give low values 0.988 | S. cerevisiae deletion strains, locus YMR223W, strain ubp8, hits give low values 1.04 | S. cerevisiae deletion strains, locus YMR231W, strain pep5, hits give low values 0.991 | S. cerevisiae deletion strains, locus YMR263W, strain SAP30, hits give low values 1.02 | S. cerevisiae deletion strains, locus YMR307W, strain GAS1, hits give low values 1.21 | S. cerevisiae deletion strains, locus YNL067W, strain RPL9B, hits give low values 1.02 | S. cerevisiae deletion strains, locus YNL071W, strain lat1, hits give low values 0.982 | S. cerevisiae deletion strains, locus YNL128W, strain TEP1, hits give low values 1.02 | S. cerevisiae deletion strains, locus YNL153C, strain GIM3, hits give low values 1.01 | S. cerevisiae deletion strains, locus YNL183C, strain NPR1, hits give low values 0.915 | S. cerevisiae deletion strains, locus YNL209W, strain ssb2, hits give low values 0.987 | S. cerevisiae deletion strains, locus YNL233W, strain BNI4, hits give low values 1.02 | S. cerevisiae deletion strains, locus YNL248C, strain rpa49, hits give low values 1.01 | S. cerevisiae deletion strains, locus YNL250W, strain rad50, hits give low values 1.02 | S. cerevisiae deletion strains, locus YNL271C, strain bni1, hits give low values 1.02 | S. cerevisiae deletion strains, locus YNL298W, strain CLA4, hits give low values 1.03 | S. cerevisiae deletion strains, locus YNL307C, strain MCK1, hits give low values 1.05 | S. cerevisiae deletion strains, locus YNL322C, strain KRE1 (second series), hits give low values 1.01 | S. cerevisiae deletion strains, locus YNL322C, strain KRE1, hits give low values 1.01 | S. cerevisiae deletion strains, locus YNR049C, strain mso1, hits give low values 0.997 | S. cerevisiae deletion strains, locus YNR052C, strain pop2, hits give low values 1.01 | S. cerevisiae deletion strains, locus YOL006C, strain TOP1, hits give low values 1.04 | S. cerevisiae deletion strains, locus YOL012C, strain htz1 0.976 | S. cerevisiae deletion strains, locus YOL147C, strain pex11, hits give low values 1 | S. cerevisiae deletion strains, locus YOR001W, strain rrp6, hits give low values 0.971 | S. cerevisiae deletion strains, locus YOR061W, strain CKA2, hits give low values 1.01 | S. cerevisiae deletion strains, locus YOR069W, strain VPS5, hits give low values 1 | S. cerevisiae deletion strains, locus YOR070C, strain gyp1, hits give low values 1.01 | S. cerevisiae deletion strains, locus YOR080W, strain dia2, hits give low values 1.01 | S. cerevisiae deletion strains, locus YOR083W, strain WHI5, hits give low values 1 | S. cerevisiae deletion strains, locus YOR106W, strain vam3, hits give low values 1.02 | S. cerevisiae deletion strains, locus YOR136W, strain idh2, hits give low values 1.02 | S. cerevisiae deletion strains, locus YOR144C, strain elg1, hits give low values 1.01 | S. cerevisiae deletion strains, locus YOR184W, strain ser1, hits give low values 1.07 | S. cerevisiae deletion strains, locus YOR231W, strain MKK1, hits give low values 0.962 | S. cerevisiae deletion strains, locus YOR265W, strain rbl2, hits give low values 0.994 | S. cerevisiae deletion strains, locus YOR270C, strain vph1, hits give low values 0.977 | S. cerevisiae deletion strains, locus YOR290C, strain snf2, hits give low values 1.02 | S. cerevisiae deletion strains, locus YOR316C, strain cot1, hits give low values 1.02 | S. cerevisiae deletion strains, locus YPL051W, strain arl3, hits give low values 1.03 | S. cerevisiae deletion strains, locus YPL055C, strain LGE1, hits give low values 1.06 | S. cerevisiae deletion strains, locus YPL078C, strain atp4, hits give low values 1.01 | S. cerevisiae deletion strains, locus YPL106C, strain sse1, hits give low values 0.994 | S. cerevisiae deletion strains, locus YPL240C, strain hsp82, hits give low values 0.991 | S. cerevisiae deletion strains, locus YPL241C, strain CIN2, hits give low values 1.01 | S. cerevisiae deletion strains, locus YPL256C, strain CLN2, hits give low values 0.973 | S. cerevisiae deletion strains, locus YPR119W, strain clb2, hits give low values 1 | S. cerevisiae deletion strains, locus YPR141C, strain kar3, hits give low values 1.02 | S. cerevisiae deletion strains, locus YPR163C, strain tif3, hits give low values 1.01 | S. cerevisiae deletion strains, locus YPR167C, strain met16, hits give low values 1.02 | S. cerevisiae deletion strains, strain wtn01, hits give low values 1 | S. cerevisiae strains, strain wild type, hits give low values 1.05
